Assay results as given in PubChem BioAssay (NCI).
Compounds without any hit were thinned out: in the full panel of roughly 83,000, 20% have a hit.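 Single-dose data. Exposure time 48 hours. Values below 10 considered active.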 A number with no mark means an inactive call. Activity calls are given as the source filed them.

test system: HL-60(TB) leukemia; assay: NCI-60 one-dose screen, 48 h (100 = growth as untreated, 0 = no growth, -100 = all killed); details: 10 µM unless noted

| SMILES | growth |
| --- | --- |
| COc1ccc(NC(=O)Nc2ccc(OCC(=O)N=Nc3c(O)[nH]c4ccc([N+](=O)[O-])cc34)cc2)cc1 | 99% |
| O=C(/C=C1\C(=O)N(Cc2ccccc2)c2ccccc21)c1cc2ccccc2oc1=O | 93% |
| COc1cc2c(cc1OC)CN(CCCCOc1cc(O)c3c(=O)cc(-c4ccccc4)oc3c1)CC2 | 7.79% (active) |
| C=C1CCC2C3(C)COC(c4cccs4)OC3CCC2(C)C1CC(Sc1ccccc1)C1=CCOC1=O (stereo not given) | 19.4% |
| CCCCCCCCCc1ccc(C(=O)Nc2cc(C)ccc2C(=O)OC)cc1 | 97.1% |
| COc1ccc2c(c1)C(Sc1ccc(Cl)cc1)c1c(nc(N)c(C#N)c1N)O2 (stereo not given) | 44.8% |
| O=C(c1ccc(Cl)cc1)C(c1c[nH]c2ccccc12)c1c[nH]c2ccccc12 | -26.2% (active) |
| COc1ccc2[nH]c(=O)c(CSc3ccccc3Nc3nccc(-c4ccc(Cl)cc4)n3)cc2c1 | 23.2% |
| C=CCn1c(O)c(N=Nc2nc(-c3cc4ccccc4oc3=O)cs2)c2ccccc21 | 111% |
| O=C(CSc1nc2ccccc2c(=O)[nH]1)NNC(=O)c1ccccc1Cl | 105% |
| CC(C)C1=C[C@@]23CC[C@@H]4[C@](C)(CCC[C@]4(C)C(=O)NCc4ccccc4)[C@H]2C[C@@H]1[C@H]1C(=O)CCC(=O)[C@H]13 | 53.5% |
| Cc1ccc(C2CC(c3ccc(S(=O)(=O)NCCNc4nc(Nc5ccc(F)cc5)nc(N(C)C)n4)cc3)=Nc3c(N)nc(N)nc3N2)cc1 (stereo not given) | -10.4% (active) |
| COC[C@@H](CC(C)C)N=C1NC(=O)/C(=C/c2ccc3ncsc3c2)N1 | 1.21% (active) |
| CS(=O)(=O)Nc1cc(-c2ccc3ncnc(Nc4ccc(OCc5cccnc5)c(Cl)c4)c3c2)cnc1Cl | -59.5% (active) |
| CN(CCO)c1oc(-c2ccccc2)nc1[P+](c1ccccc1)(c1ccccc1)c1ccccc1 | -33.1% (active) |
| O=C(CNc1nc(-c2ccccc2)cs1)Nc1ccc([N+](=O)[O-])cc1Cl | 21.9% |
| CCOC(=O)/C(F)=C/C1CC1C1CCN(C(=O)OC(C)(C)C)CC1 (stereo not given) | 102% |
| N/C(=N\c1nc2ccccc2s1)NC(=O)Nc1ccccc1Br | -28.5% (active) |
| CC(C)(C)OC(=O)N1CCC2(CC1)Oc1ccccc1[C@H]1CC(c3ccc(Br)cc3)=NN12 | 64.1% |
| CC(=O)OC[C@@]1(C)C2CC[C@]3(C)C(CC=C4C5CC(C)(C)CC[C@]5(C(=O)Nc5cccc(C)c5)CC[C@]43C)[C@@]2(C)C[C@@H](OC(C)=O)[C@@H]1OC(C)=O (stereo not given in full) | 29.4% |

| SMILES | growth |
| --- | --- |
| O=C(c1ccccc1)c1ccc2nc(-c3cccc(Cl)c3)[nH]c2c1 | 97.6% |
| COc1c(F)ccc(C(=O)Nc2ccc3nc(NC(=O)C4CCCN(S(=O)(=O)c5cccc(Cl)c5)C4)sc3c2)c1F (stereo not given) | 76.8% |
| CN1C(=O)N(C)C2SC(N/N=C/c3ccccc3F)=NC21 (stereo not given) | 1.5% (active) |
| O=C(Nc1nc2ccc([N+](=O)[O-])cc2s1)Nc1cc(Cl)ccc1I | -47.7% (active) |
| O=c1[nH]c2ccc(Cl)cc2cc1CSc1nccc(-c2ccc(Cl)cc2)n1 | 102% |
| O=C(NN1C(=O)/C(=C/C=C/c2ccc([N+](=O)[O-])o2)SC1=S)c1cccc(O)c1 | -2.32% (active) |
| COc1cccc(-c2ccnc(/N=C(\N)Nc3ccc(S(=O)(=O)Nc4nc(C)cc(C)n4)cc3)n2)c1 | 91.9% |
| Cc1ccccc1[C@H]1C(C(=O)c2ccc(Cl)cc2)C2(N[C@@H]1c1ccccc1)C(=O)Nc1ccccc12 (stereo not given in full) | -18.1% (active) |
| COc1ccc(NC(=O)Cn2c(/C=C/c3cccc(Br)c3)nc3ccccc3c2=O)cc1 | 92.9% |
| Fc1ccccc1CNc1nc(SCCN2CCOCC2)nc2c1cnn2CC(Cl)c1ccc(Br)cc1 (stereo not given) | -22.8% (active) |
| O=C(Cn1c(/C=C/c2ccccc2)nc2ccccc2c1=O)Nc1ccccc1 | 64.7% |
| Oc1ccc(Cl)c(Nc2ncnc3c2cnn3CC(Cl)c2ccc(Br)cc2)c1 (stereo not given) | 80.5% |
| N#CC1=C(c2cccs2)Nc2c(c(-c3ccccc3)nn2-c2ccccc2)C12C(=O)Nc1ccc(Br)cc12 (stereo not given) | -7.78% (active) |
| FC(F)(F)c1cc2c(Cl)ncnc2n1CCN1CCCCC1 | -13.5% (active) |
| OCC1(CCCc2ccccc2)CCCN(c2nccc3ccccc23)C1 (stereo not given) | 22.7% |
| Cc1ccc(C(C)C)cc1Oc1cccc(-c2c(-c3ccc(C(F)(F)F)cc3)ncn2C2CCNCC2)n1 | -83.1% (active) |
| CCOc1ccc(-c2c(C#N)c(-c3ccc(Cl)cc3)nc3n[nH]c(-c4ccc(Cl)cc4)c23)cc1OC | 4.06% (active) |
| CCc1ccccc1-c1nc(CN[C@@H]2C[C@@H]3C[C@H]([C@H]2C)C3(C)C)c(C)o1 | -35.9% (active) |
| Cc1ccc(C(=O)N/C(=C2/OCCN2C)[P+](c2ccccc2)(c2ccccc2)c2ccccc2)cc1 | 38.8% |
| N#Cc1ccc(NC(=O)CSc2ccc(-c3ccc(Br)cc3)nn2)cc1 | 82.9% |
